# Results from PubChem BioAssay (EPA / NIEHS).
# Where “and” joins values, the source holds several entries; their conditions need not be identical. Equal values may be shown once. Some structures have more than one record in an assay (separate samples or runs), and their calls can disagree. Calls of active or inactive are those of the source. The calls were made as follows: active = hit-call score of the fitted dose curve at least 0.9, where 1 is the maximum; inactive = score below 0.9.
# Read-out: CD38, CD38 (gene 952)
# Assay: BSK_SAg_CD38: BioMAP Diversity Plus: SAg Assay for CD38 Biomarker Activity (AID 2283087)
# Conditions: primary human HUVEC with PBMC; actives raise or lower the signal
# Procedure: BSK_SAg is a cell-based, multiplexed-readout assay that uses umbilical vein endothelium and peripheral blood mononuclear cells, a human vascular primary cell co-culture, with measurements taken at 24 hours after chemical dosing in a 96-well plate.BSK_SAg_CD38 is one of 10 assay component(s) measured or calculated from the BSK_SAg assay. It is designed to make measurements of enzyme-linked immunosorbent assay, a form of binding reporter, as detected with fluorescence intensity signals by Enzyme-linked immunosorbent assay technology.Data from the assay component BSK_SAg_CD38 was analyzed into 1 assay endpoint. This assay endpoint, BSK_SAg_CD38, was analyzed with bidirectional fitting relative to DMSO as the negative control and baseline of activity. Using a type of binding reporter, gain or loss-of-signal activity can be used to understand changes in the signaling as they relate to the gene CD38. Furthermore, this assay endpoint can be referred to as a primary readout, because this assay has produced multiple assay endpoints where this one serves a signaling function. To generalize the intended target to other relatable targets, this assay endpoint is annotated to the cytokine intended target family, where the subfamily is other cytokine.
# The levels of cell surface (or secreted, indicated by the prefix "s") biomarker endpoints were measured by ELISA. Overt cytotoxicity to cells in confluent adherent cultures (all systems other than the BT system) was assessed by measuring total protein levels using sulforhodamine B (SRB) staining in parallel cultures at the time of biomarker measurements, indicated as SRB endpoints. For proliferation assays for adherent cell types, individual cell types are cultured at sub-confluence and relative cell numbers quantified by SRB staining at time points optimized for each system (48 h: 3C and CASM3C systems; 72 h: BT and HDF3CGF systems; 96 h: SAg system). SRB was performed by staining cells with 0.1% SRB after fixation with 10% TCA and reading wells at 560 nm.Viability and proliferation of PBMC (T cells) was quantified by Alamar Blue reduction for the SAg and BT systems. For PBMC viability (referred to as PBMC Cytotoxicity within the assay endpoint names), cells were plated (75,000/well in a 96-well plate) and then chemical samples added for 1 h before addition of activators, SEB and TSST-1 (20 ng/mL final concentration each). Cells were incubated for 90 h. Then, Alamar Blue (20 uL/well) (Invitrogen, Cat DAL1100) was added for 6 h, and the plates were read with a fluorescence microplate reader at 546/580 nm (excitation/emission). For PBMC proliferation, cells were plated and activated as above but incubated for only 16 h prior to addition of Alamar Blue. Plates were read after 6 h.
Structure (SMILES),outcome,AC50
O=C(O)C(F)(F)C(F)(F)C(F)(F)OC(F)(C(F)(F)F)C(F)(F)F,inactive,–
C[Si](Cl)(Cl)CCC(F)(F)C(F)(F)C(F)(F)C(F)(F)C(F)(F)C(F)(F)F,inactive,–
CC(C)CCCC(C)CCO (stereo not given),inactive,–
CO[Si](C)(CCC(F)(F)C(F)(F)C(F)(F)C(F)(F)C(F)(F)C(F)(F)F)OC,inactive,–
Cc1ccc(O)c(-n2nc3ccccc3n2)c1,inactive,–
CC1=CC2C3C=CC(C3)C2C1C (stereo not given),inactive,–
O=C1C=CC(=O)N1c1ccc(Cc2ccc(N3C(=O)C=CC3=O)cc2)cc1,–,5.71 µM (active)
O=C(O)C(F)(F)OC(F)(F)C(F)(F)OC(F)(F)C(F)(F)OC(F)(F)F,inactive,–
O=C(Cl)C(F)(F)C(F)(F)C(F)(F)C(F)(F)C(F)(F)C(F)(F)F,inactive,–
CC(C)(C)c1cc(CCC(=O)NCCCCCCNC(=O)CCc2cc(C(C)(C)C)c(O)c(C(C)(C)C)c2)cc(C(C)(C)C)c1O,inactive,–
FC(F)(F)C(F)(F)C(F)(F)C(F)(F)C(F)(F)C(F)(F)CC[Si](Cl)(Cl)Cl,inactive,–
NS(=O)(=O)C(F)(F)C(F)(F)C(F)(F)C(F)(F)C(F)(F)C(F)(F)F,inactive,43.9 µM (active)
O=S(=O)(O)CCC(F)(F)C(F)(F)C(F)(F)C(F)(F)F,inactive,–
OCCCCC(F)(F)C(F)(F)C(F)(F)C(F)(F)F,inactive,–
OCC(F)(F)C(F)(F)C(F)(F)CO,inactive,–
Brc1nc2ccccc2s1,inactive,–
CCN(CC)c1ccc(C=O)cc1,inactive,–
CCN(CC)c1ccc(N=Nc2ccccc2)cc1,–,27.5 µM (active)
OCC(O)CC(F)(F)C(F)(F)C(F)(F)C(F)(F)C(F)(F)C(F)(F)C(F)(F)C(F)(F)F (stereo not given),inactive,–

Structure (SMILES),outcome,AC50
Cc1cnccn1,inactive,–
CCOC(=O)CC(=O)C(F)(F)C(F)(F)F,inactive,–
FC(F)(F)C(F)(F)C(F)(F)C(F)(F)C(F)(F)C(F)(F)C(F)(F)CCI,inactive,–
O=C1c2c(O)ccc(Nc3ccc(CCO)cc3)c2C(=O)c2c([N+](=O)[O-])ccc(O)c21,–,20 µM (active)
C=CC(=O)OCC(F)(F)C(F)(F)C(F)(F)COC(=O)C=C,–,14.2 µM (active)
C=CC(=O)OCCC(F)(F)C(F)(F)C(F)(F)C(F)(F)F,–,47.8 µM (active) and 30 µM (active)
O=C(O)C(F)(F)C(F)(F)C(F)(F)C(=O)O,inactive,–
NC(=O)C(F)(F)C(F)(F)C(F)(F)C(F)(F)C(F)(F)C(F)(F)C(F)(F)F,inactive,–
Nc1cc([N+](=O)[O-])cc(Cl)c1O,inactive,–
COC(F)(C(F)F)C(F)(F)F (stereo not given),inactive,–
O=S(=O)(O)CCC(F)(F)C(F)(F)C(F)(F)C(F)(F)C(F)(F)C(F)(F)C(F)(F)C(F)(F)F,inactive,15.6 µM (active)
CCOC(C=C(C)CCC=C(C)C)OCC,inactive,–
O=C(c1ccccc1)c1ccc(O)cc1O,–,20 µM (active)
OCC(F)(F)C(F)(F)C(F)(F)C(F)(F)C(F)(F)C(F)(F)C(F)(F)C(F)(F)CO,inactive,–
Cc1cc(O)c(C(C)(C)C)cc1C(C)(C)C,–,10.1 µM (active)
CCN(CC)c1ccc(C=O)c(O)c1,inactive,–
O=C(O)C(F)(F)C(F)(F)C(F)(F)OC(F)(F)F,inactive,–
NCC(F)(F)C(F)(F)C(F)(F)C(F)(F)C(F)(F)C(F)(F)F,inactive,–
CCN=C1C=CC(=C(c2ccc(N(CC)CC)cc2)c2ccc(N(CC)CC)cc2)c2ccccc21,–,713 nM (active) and 470 nM (active)
